# About 2,000 (36%) of roughly 5,500 compounds were called active. Not shown: some 18% with an inconclusive outcome. The list shows a part of the results. A number with no mark means an inactive call. No stated cut-off is given here; in the data, active means normalized growth mostly below about 0.91 (no sharp cut-off); inconclusive means no clear call, values can overlap the other calls; inactive means mostly above about 0.92.
# Assay: chemical genetic growth profiling, strain panel (AID 1159580);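 further: tested at 20 µM; growth read once vehicle control cultures reached saturation at 30 °C; 1 = growth at the plate median or of vehicle wells; lower values mean less growth of the strain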
# Settings: S. cerevisiae deletion strains, growth OD
# [1] = locus YHR030C, strain SLT2, active compounds read low
# [2] = locus YHR079C, strain IRE1, active compounds read low
# [3] = locus YJL095W, strain BCK1, active compounds read low
# [4] = locus YJR066W, strain TOR1, active compounds read low
# [5] = locus YLR113W, strain HOG1, active compounds read low
# [6] = locus YNL183C, strain NPR1, active compounds read low
# [7] = locus YOR231W, strain MKK1, active compounds read low
# [8] = locus YPL256C, strain CLN2, active compounds read low
smiles,measurement,setting,value
N[C@@H](CC(=O)N1CCn2c(nnc2C(F)(F)F)C1)Cc1cc(F)c(F)cc1F,normalized growth,"locus YAL021C, strain ccr4, active compounds read low",0.992
same,normalized growth,"locus YAL026C, strain drs2, active compounds read low",0.97
same,normalized growth,"locus YAL030W, strain snc1, active compounds read low",0.985
same,normalized growth,"locus YBL061C, strain skt5, active compounds read low",0.985
same,normalized growth,"locus YBR009C, strain hhf1, active compounds read low",0.949
same,normalized growth,"locus YBR023C, strain chs3, active compounds read low",0.993
same,normalized growth,"locus YBR171W, strain sec66, active compounds read low",0.992
same,normalized growth,"locus YBR231C, strain swc5, active compounds read low",0.995
same,normalized growth,"locus YBR279W, strain paf1, active compounds read low",0.988
same,normalized growth,"locus YCL011C, strain gbp2, active compounds read low",0.982
same,normalized growth,"locus YCL016C, strain dcc1, active compounds read low",0.992
same,normalized growth,"locus YCL061C, strain MRC1, active compounds read low",0.987
same,normalized growth,"locus YCL069W, strain vba3, active compounds read low",0.984
same,normalized growth,"locus YCR088W, strain abp1, active compounds read low",0.984
same,normalized growth,"locus YDL005C, strain med2, active compounds read low",0.983
same,normalized growth,"locus YDL040C, strain nat1, active compounds read low",0.992
same,normalized growth,"locus YDR001C, strain nth1, active compounds read low",0.985
same,normalized growth,"locus YDR069C, strain doa4, active compounds read low",0.971
same,normalized growth,"locus YDR137W, strain rgp1, active compounds read low",1.01
same,normalized growth,"locus YDR159W, strain sac3, active compounds read low",0.952
same,normalized growth,"locus YDR195W, strain ref2",0.941
same,normalized growth,"locus YDR297W, strain sur2, active compounds read low",0.978
same,normalized growth,"locus YDR334W, strain swr1, active compounds read low",0.982
same,normalized growth,"locus YDR335W, strain msn5, active compounds read low",0.991
same,normalized growth,"locus YDR392W, strain spt3, active compounds read low",0.887
same,normalized growth,"locus YEL003W, strain gim4, active compounds read low",0.966
same,normalized growth,"locus YEL037C, strain rad23, active compounds read low",0.983
same,normalized growth,"locus YEL061C, strain CIN8 (second series), active compounds read low",0.983
same,normalized growth,"locus YER015W, strain faa2, active compounds read low",0.978
same,normalized growth,"locus YER016W, strain bim1, active compounds read low",0.995
same,normalized growth,"locus YER111C, strain swi4, active compounds read low",0.988
same,normalized growth,"locus YER155C, strain BEM2 (second series), active compounds read low",0.966
same,normalized growth,"locus YFR010W, strain ubp6, active compounds read low",0.975
same,normalized growth,"locus YGL167C, strain pmr1, active compounds read low",0.964
same,normalized growth,"locus YGL173C, strain kem1, active compounds read low",0.985
same,normalized growth,"locus YGL227W, strain vid30, active compounds read low",0.967
same,normalized growth,"locus YGL240W, strain doc1, active compounds read low",0.981
same,normalized growth,"locus YGL253W, strain hxk2, active compounds read low",0.996
same,normalized growth,"locus YHR013C, strain ard1, active compounds read low",0.944
same,normalized growth,"locus YHR027C, strain rpn1, active compounds read low",0.985
same,normalized growth,[1],1.03
same,normalized growth,[2],0.985
same,normalized growth,"locus YHR142W, strain chs7, active compounds read low",1.01
same,normalized growth,"locus YJL092W, strain hpr5, active compounds read low",0.989
same,normalized growth,"locus YJL095W, strain BCK1 (second series), active compounds read low",0.993
same,normalized growth,[3],0.96
same,normalized growth,"locus YJL115W, strain asf1, active compounds read low",0.984
same,normalized growth,"locus YJL129C, strain trk1, active compounds read low",1.01
same,normalized growth,"locus YJL154C, strain vps35, active compounds read low",0.987
same,normalized growth,"locus YJL164C, strain tpk1, active compounds read low",1
same,normalized growth,"locus YJL166W, strain qcr8, active compounds read low",0.993
same,normalized growth,"locus YJL187C, strain SWE1, active compounds read low",0.98
same,normalized growth,[4],0.928
same,normalized growth,"locus YKL160W, strain elf1, active compounds read low",1.01
same,normalized growth,"locus YKR026C, strain gcn3, active compounds read low",0.972
same,normalized growth,"locus YKR091W, strain srl3, active compounds read low",0.955
same,normalized growth,"locus YLL001W, strain dnm1, active compounds read low",0.992
same,normalized growth,"locus YLL026W, active compounds read low",0.995
same,normalized growth,"locus YLL041C, strain sdh2, active compounds read low",0.994
same,normalized growth,"locus YLR027C, strain aat2, active compounds read low",0.988
same,normalized growth,[5],0.978
same,normalized growth,"locus YLR221C, strain rsa3, active compounds read low",0.989
same,normalized growth,"locus YLR258W, strain gsy2, active compounds read low",0.979
same,normalized growth,"locus YLR262C, strain YPT6 (second series), active compounds read low",1
same,normalized growth,"locus YLR320W, strain mms22, active compounds read low",0.998
same,normalized growth,"locus YLR342W, strain FKS1, active compounds read low",0.958
same,normalized growth,"locus YLR357W, strain rsc2, active compounds read low",0.989
same,normalized growth,"locus YLR370C, strain arc18, active compounds read low",0.977
same,normalized growth,"locus YLR384C, strain iki3, active compounds read low",0.969
same,normalized growth,"locus YML120C, strain ndi1, active compounds read low",0.988
same,normalized growth,"locus YMR058W, strain fet3, active compounds read low",0.977
same,normalized growth,"locus YMR125W, strain sto1, active compounds read low",0.974
same,normalized growth,"locus YMR129W, active compounds read low",0.984
same,normalized growth,"locus YMR205C, strain PFK2, active compounds read low",0.96
same,normalized growth,"locus YMR231W, strain pep5, active compounds read low",0.977
same,normalized growth,"locus YNL071W, strain lat1, active compounds read low",0.979
same,normalized growth,[6],0.898
same,normalized growth,"locus YNL209W, strain ssb2, active compounds read low",0.986
same,normalized growth,"locus YNL248C, strain rpa49, active compounds read low",1.01
same,normalized growth,"locus YNL322C, strain KRE1 (second series), active compounds read low",0.975
same,normalized growth,"locus YNR049C, strain mso1, active compounds read low",0.98
same,normalized growth,"locus YOR001W, strain rrp6, active compounds read low",1.01
same,normalized growth,"locus YOR070C, strain gyp1, active compounds read low",0.995
same,normalized growth,"locus YOR080W, strain dia2, active compounds read low",0.976
same,normalized growth,"locus YOR083W, strain WHI5, active compounds read low",1.01
same,normalized growth,"locus YOR106W, strain vam3, active compounds read low",0.994
same,normalized growth,[7],0.975
same,normalized growth,"locus YOR265W, strain rbl2, active compounds read low",0.993
same,normalized growth,"locus YOR270C, strain vph1, active compounds read low",0.984
same,normalized growth,"locus YOR290C, strain snf2, active compounds read low",0.903
same,normalized growth,"locus YPL051W, strain arl3, active compounds read low",1.01
same,normalized growth,"locus YPL078C, strain atp4, active compounds read low",0.992
same,normalized growth,"locus YPL106C, strain sse1, active compounds read low",0.976
same,normalized growth,"locus YPL240C, strain hsp82, active compounds read low",0.965
same,normalized growth,[8],0.981
N#CC(C#N)=Cc1ccc(-c2ccccc2C(F)(F)F)o1,normalized growth,"locus YAR019C, strain CDC15, active compounds read low",0.947
same,normalized growth,"locus YBL105C, strain PKC1, active compounds read low",0.946
same,normalized growth,"locus YBR135W, strain CKS1, active compounds read low",0.947
same,normalized growth,"locus YBR136W, strain MEC1, active compounds read low",0.947
same,normalized growth,"locus YBR160W, strain CDC28, active compounds read low",0.95
same,normalized growth,"locus YDL017W, strain CDC7, active compounds read low",0.947
same,normalized growth,"locus YDL028C, strain MPS1, active compounds read low",0.954
same,normalized growth,"locus YDL101C, strain DUN1, active compounds read low",0.925
same,normalized growth,"locus YDL108W, strain KIN28, active compounds read low",0.953
same,normalized growth,"locus YDL132W, strain cdc53, active compounds read low",0.947
same,normalized growth,"locus YDL214C, strain PRR2, active compounds read low",0.901
same,normalized growth,"locus YDR052C, strain DBF4, active compounds read low",0.957
same,normalized growth,"locus YDR054C, strain cdc34, active compounds read low",0.94
same,normalized growth,"locus YDR226W, strain ADK1, active compounds read low",0.943
same,normalized growth,"locus YDR477W, strain SNF1, active compounds read low",0.913
same,normalized growth,"locus YER123W, strain YCK3, active compounds read low",0.876
same,normalized growth,"locus YER133W, strain GLC7, active compounds read low",0.925
same,normalized growth,"locus YFL009W, strain cdc4, active compounds read low",0.94
same,normalized growth,"locus YFL029C, strain CAK1, active compounds read low",0.945
same,normalized growth,"locus YFR003C, strain YPI1, active compounds read low",0.944
same,normalized growth,"locus YFR019W, strain FAB1, active compounds read low",0.898
same,normalized growth,"locus YFR028C, strain CDC14, active compounds read low",0.94
same,normalized growth,"locus YGR040W, strain KSS1, active compounds read low",0.903
same,normalized growth,"locus YGR052W, strain FMP48, active compounds read low",0.871
same,normalized growth,"locus YGR092W, strain DBF2, active compounds read low",0.783
same,normalized growth,[1],0.875
same,normalized growth,[2],0.905
same,normalized growth,"locus YHR082C, strain KSP1, active compounds read low",0.906
same,normalized growth,"locus YHR205W, strain SCH9, active compounds read low",0.784
same,normalized growth,"locus YIL147C, strain SLN1, active compounds read low",0.948
same,normalized growth,[3],0.838
same,normalized growth,"locus YJL128C, strain PBS2, active compounds read low",0.866
same,normalized growth,"locus YJL157C, strain FAR1, active compounds read low",0.907
same,normalized growth,"locus YJR016C, strain ILV3, active compounds read low",0.95
same,normalized growth,"locus YJR066W, strain TOR1 (second series), active compounds read low",0.873
same,normalized growth,[4],0.893
same,normalized growth,"locus YKL048C, strain ELM1, active compounds read low",0.899
same,normalized growth,"locus YKL067W, strain YNK1, active compounds read low",0.89
same,normalized growth,"locus YKL101W, strain HSL1, active compounds read low",0.873
same,normalized growth,"locus YKL193C, strain SDS22, active compounds read low",0.942
same,normalized growth,"locus YKL203C, strain TOR2, active compounds read low",0.931
same,normalized growth,[5],0.758 (active)
same,normalized growth,"locus YLR133W, strain CKI1, active compounds read low",0.891
same,normalized growth,"locus YLR403W, strain SFP1, active compounds read low",0.848
same,normalized growth,"locus YML070W, strain DAK1, active compounds read low",0.894
same,normalized growth,"locus YMR001C, strain CDC5, active compounds read low",0.94
same,normalized growth,"locus YMR205C, strain PFK2 (second series), active compounds read low",0.899
same,normalized growth,"locus YMR277W, strain FCP1, active compounds read low",0.935
same,normalized growth,"locus YNL006W, strain LST8, active compounds read low",0.949
same,normalized growth,"locus YNL020C, strain ARK1, active compounds read low",0.892
same,normalized growth,"locus YNL161W, strain CBK1, active compounds read low",0.941
same,normalized growth,[6],0.864
same,normalized growth,"locus YNL207W, strain RIO2, active compounds read low",0.943
same,normalized growth,"locus YNL222W, strain SSU72, active compounds read low",0.951
same,normalized growth,"locus YNL307C, strain MCK1 (second series), active compounds read low",0.788
same,normalized growth,"locus YOL078W, strain AVO1, active compounds read low",0.939
same,normalized growth,"locus YOL136C, strain PFK27, active compounds read low",0.851
same,normalized growth,"locus YOR061W, strain CKA2, active compounds read low",0.907
same,normalized growth,"locus YOR119C, strain RIO1, active compounds read low",0.964
same,normalized growth,[7],0.87
same,normalized growth,"locus YOR329C, strain SCD5, active compounds read low",0.944
same,normalized growth,"locus YPL031C, strain PHO85, active compounds read low",0.895
same,normalized growth,"locus YPL153C, strain RAD53, active compounds read low",0.907
same,normalized growth,"locus YPL204W, strain HRR25, active compounds read low",0.88
same,normalized growth,"locus YPL209C, strain IPL1, active compounds read low",0.947
same,normalized growth,[8],0.929
same,normalized growth,"locus YPR025C, strain CCL1, active compounds read low",0.948
same,normalized growth,"locus YPR106W, strain ISR1, active compounds read low",0.938
same,normalized growth,"locus YPR111W, strain DBF20, active compounds read low",0.916
same,normalized growth,"strain NNK1, active compounds read low",0.922
same,normalized growth,"strain TSCII, active compounds read low",0.935
